Reference: PubChem BioAssay AID1458 (National Center for Advancing Translational Sciences (NCATS), 2008)
“And” between values parts separate entries of the source, which are not always exact repeats. Equal entries are not always repeated. Screen size: about 210,000 compounds; about 5,900 (2.8%) were called active. About 5% were inconclusive and are not listed. For the sample, actives were picked, then their nearest neighbours and some compounds at random. Values without a mark were called inactive. Calls come from the whole dose curve; as a rule, active = well fitted activation curve with a large enough effect; inconclusive = small, poorly fitted or top-dose-only effect; inactive = no such curve, though single readings can be large or run the other way.

Assay: qHTS Assay for Enhancers of SMN2 Splice Variant Expression; note: nearly all actives have a fitted effect of over 55% in size; for activity change, positive = activation: % of control where 0% means no effect
Conditions: HEK293 SMN2-luciferase splicing reporter, luminescence, 30-36 h; series mostly up to 46.1 µM; activity change, positive = activation: at the top concentration
Method in brief: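 HEK293 cells carry an SMN2 […]–luciferase reporter in which exon 7 inclusion puts luciferase in frame. Cells were plated 10-12 h before compound addition, then incubated 30-36 h at 37C. ONE-Glo luminescence was read; sodium butyrate at 4.5 mM final served as control.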
Potency is the fitted concentration of half-maximal effect.

Compound | activity change, positive = activation | Potency
COc1cccc(OCCCN2CCCCCC2)c1 | -9.69% | 
COc1ccc(C(=O)Nc2ccc(F)cc2F)cc1 |  | 10 µM (active)
COc1ccc(Cc2nc(-c3ccccn3)no2)cc1OC | 21.9% | 
CCOc1ccccc1C(=O)NC1(C(F)(F)F)NC(=O)N(CCc2ccc(OC)c(OC)c2)C1=O (configuration not stated) | -22.8% | 
CCCc1ccc(-c2csc(NC(=O)Cc3cccs3)n2)cc1 | -91.3% | 
N#Cc1ccc(-c2cccs2)nc1SCc1ccc(Br)cc1 | 0.274% | 
CCc1ccccc1N1CC(c2nc3ccccc3n2CCCCOc2ccccc2)CC1=O (configuration not stated) | -26.7% | 
CCS(=O)(=O)C1=NSC2=NC(=O)/C(=C\c3cc(C)n(-c4cccc(OC)c4)c3C)C(=N)N21 | 5.92% | 
Cc1ccc(-c2noc(CSc3nnc(-c4cccs4)n3C)n2)cc1 | -21.9% | 
O=C(c1cccc(C(=O)N2CCc3ccccc32)n1)N1CCc2ccccc21 | -21.8% | 
CC(C)C12CN3CC(C(C)C)(CN(C1)C3c1ccc(OCc3ccccc3)cc1)C2=O (configuration not stated) | 1.12% | 
O=C(Nc1ccc(O)c(-c2nc3ccccc3o2)c1)c1ccc(-c2cccc(Cl)c2)o1 | -8.85% | 
C/C(=N\NC(=O)c1ccccc1C)c1ccc(N2CCOCC2)cc1 | 16.8% | 
COC(=O)CSc1nccc(-c2cccs2)n1 | -2.36% | 
O=C(O)c1ccc(N=NN2CCOCC2)cc1 | -3.34% [at 1.84 µM] | 
Cc1cccc(NC(=O)CN(c2ccc(C(C)C)cc2)S(=O)(=O)c2c(C)nn(C)c2C)c1C | 3% | 
Cc1ccc(S(=O)(=O)c2nc(-c3ccco3)oc2SCC(=O)Nc2ccc(F)cc2)cc1 | -0.512% | 
CCN1CCN(c2ccc(NC(=O)c3cnccn3)cc2)CC1 |  | 11.2 µM (active)
N/C(=N\OC(=O)Cc1ccc([N+](=O)[O-])cc1)c1ccccn1 | 12.1% | 
COc1ccc(-c2nn3c(-c4ccccc4)nnc3s2)cc1OC | -2.56% | 
CCCCCC(=O)Nc1ccc2oc(-c3ccncc3)nc2c1 | -15.7% | 
CC(C)(C)c1csc(NC2=NS(=O)(=O)c3ccccc32)n1 |  | 8.91 µM (active)
COc1ccc(CCNC(=O)CCc2c(C)nc3c(c(C)nn3-c3ccc(C)c(C)c3)c2C)c(OC)c1OC | 10.6% | 
COc1ccc(/C=N/Nc2nc3ccccc3o2)cc1OC |  | 6.31 µM (active)
Cc1cccn2c(=O)c3cc(C(=O)NC(C)c4ccccc4)c(=N)n(CCCO)c3nc12 (configuration not stated) | -17.4% | 
CC(C)CNC(=O)c1cc(-c2ccc(Br)cc2)on1 |  | 12.6 µM (active)

Compound | activity change, positive = activation | Potency
Cc1ccc2nc(CNC(=O)c3ccccc3)[nH]c2c1 |  | 11.2 µM (active)
COc1cccc(OCC(=O)Nc2ccccc2C(N)=O)c1 |  | 11.2 µM (active)
Cc1ccc(-n2ncc3c(Nc4cccc(C(=O)O)c4)ncnc32)cc1 |  | 14.1 µM (active) and 11.2 µM (active)
Cc1ccc(-n2c(C)cc(C(=O)CN3C(=O)C(=O)N(C4CCCC4)C3=O)c2C)cc1 | -21.9% | 
CCOC(=O)c1ccc(N2C(=O)c3n[nH]c(-c4ccco4)c3C2c2ccc(O)cc2)cc1 (configuration not stated) | -28.6% | 
Cn1c(=O)c2c(nc(SCC(=O)Nc3ccc(F)cc3)n2Cc2ccccc2)n(C)c1=O | -3.7% | 
Cc1ccc(Cl)cc1N(C)C(=O)Cn1nc(Cc2cccnc2)c2ccccc2c1=O | -1.29% | 
Cc1ccc(NC(=S)NC(=O)c2ccc(-c3ccccc3)cc2)c(C)c1 | -42.6% | 
Cc1nn(CCOc2ccccc2)c(=O)n1-c1ccccc1F |  | 17.8 µM (active)
COc1ccc(N2CCN(C(=O)C3CCCN(C(=O)c4cc5sccc5n4C)C3)CC2)cc1 (configuration not stated) | -34.1% | 
CCCN(CCC)C(=O)C(Cc1ccccc1)NS(=O)(=O)c1ccc2c(c1)c(=O)n(C)c(=O)n2C (configuration not stated) | -1.75% | 
Cc1cc(N/C=C\C(=O)c2ccc(Cl)c(Cl)c2)no1 | 10.9% | 
COc1cc2nc(NCC(C)c3ccccc3)n3nc(-c4ccccc4)nc3c2cc1OC (configuration not stated) | 23.7% | 
Cn1c(=NC(=O)CSCC(=O)N2CCOCC2)sc2ccccc21 | -1.7% | 
O=C(Oc1cccc(NC2=NS(=O)(=O)c3ccccc32)c1)c1ccncc1 | -1.12% | 
Cc1c(O)cc(O)c2c(=O)c(-c3ccc(O)cc3)coc12 | -11.6% | 
Cc1nc(C)c(-c2csc(NCCc3ccccc3)n2)s1 | -52.2% | 
N#Cc1ccc(CSc2nnc3ccccn23)cc1 | 18.2% | 
COc1c(C)c2c(c(O)c1C/C=C(\C)CCC(=O)O)C(=O)OC2 |  | 501 nM (active) and 631 nM (active) and 398 nM (active)
Cc1ccc(OCCn2c(CNc3ccccc3C)nc3ccccc32)cc1 | 4.39% | 
Cc1nc(SCC(=O)N2CCN(c3ccccc3)CC2)[nH]c(=O)c1C | 7.64% | 
O=C(Nc1ccc2oc(-c3ccccc3F)nc2c1)c1ccco1 |  | 11.2 µM (active)
COc1ccc(-c2nc(CN3CCC(C(=O)NCCN(CC(C)C)CC(C)C)CC3)c(C)o2)cc1OC | 28.4% | 
O=C(C1CC1)N1CCc2cc(Br)cc(S(=O)(=O)N3CCN(c4ccccc4F)CC3)c21 | -0.303% | 
CN(Cc1ccccc1)C(=O)c1cn(C)c2ccc(S(=O)(=O)N(C)C3CCCCC3)cc2c1=O | -3.3% | 
CCC(C)(C)NC(=O)C(c1cccn1C)N(Cc1ccc(C)cc1)C(=O)Cn1nnc2ccccc21 (configuration not stated) |  | 15.8 µM (active)
